Assay results as given in PubChem BioAssay AID1159580 (chemical genetic matrix, 2015).
Among all 5,500 compounds or so, about 2,000 (36%) were called active. About 18% were inconclusive and are not listed. Cut-off read from the data, not from the text of the source: active = normalized growth mostly below about 0.91 (no sharp cut-off); inconclusive = no clear call, values can overlap the other calls; inactive = mostly above about 0.92. The list shows a part of the results.

Assay: chemical genetic growth profiling, strain panel (AID 1159580);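 note: tested at 20 µM; growth read once vehicle control cultures reached saturation at 30 °C; 1 = growth at the plate median or of vehicle wells; lower values mean less growth of the strain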
Conditions: growth OD
[1] = S. cerevisiae deletion strains, locus YAL013W, strain DEP1, hits give low values
[2] = S. cerevisiae deletion strains, locus YBR229C, strain ROT2, hits give low values
[3] = S. cerevisiae deletion strains, locus YDL101C, strain DUN1, hits give low values
[4] = S. cerevisiae deletion strains, locus YDR150W, strain NUM1, hits give low values
[5] = S. cerevisiae deletion strains, locus YEL061C, strain CIN8, hits give low values
[6] = S. cerevisiae deletion strains, locus YGR078C, strain PAC10, hits give low values
[7] = S. cerevisiae deletion strains, locus YHR030C, strain SLT2, hits give low values
[8] = S. cerevisiae deletion strains, locus YJR043C, strain POL32, hits give low values
[9] = S. cerevisiae deletion strains, locus YJR075W, strain HOC1, hits give low values
[10] = S. cerevisiae deletion strains, locus YKL190W, strain CNB1, hits give low values
[11] = S. cerevisiae deletion strains, locus YLR039C, strain RIC1, hits give low values
[12] = S. cerevisiae deletion strains, locus YLR262C, strain YPT6, hits give low values
[13] = S. cerevisiae deletion strains, locus YMR263W, strain SAP30, hits give low values
[14] = S. cerevisiae deletion strains, locus YMR307W, strain GAS1, hits give low values
[15] = S. cerevisiae deletion strains, locus YNL153C, strain GIM3, hits give low values
[16] = S. cerevisiae deletion strains, locus YNL322C, strain KRE1, hits give low values
[17] = S. cerevisiae deletion strains, locus YOL006C, strain TOP1, hits give low values
[18] = S. cerevisiae deletion strains, locus YPL055C, strain LGE1, hits give low values
[19] = S. cerevisiae deletion strains, locus YPL241C, strain CIN2, hits give low values

Measured: normalized growth

O=C(O)c1nccnc1C(=O)O
inactive: [1] 0.993 | [2] 0.991 | [3] 0.988 | [4] 0.924 | [5] 0.994 | [6] 1 | [7] 1.02 | S. cerevisiae deletion strains, locus YHR087W, strain rtc3, hits give low values 1.02 | [8] 0.972 | [9] 0.988 | [10] 1.01 | [11] 1.01 | S. cerevisiae deletion strains, locus YLR058C, strain SHM2 (second series), hits give low values 1.01 | S. cerevisiae deletion strains, locus YLR085C, strain ARP6, hits give low values 1.01 | [12] 1.03 | S. cerevisiae deletion strains, locus YML094W, strain GIM5, hits give low values 1.01 | S. cerevisiae deletion strains, locus YMR219W, strain ESC1, hits give low values 1.01 | [13] 0.991 | [14] 0.992 | [15] 1 | S. cerevisiae deletion strains, locus YNL298W, strain CLA4 (second series), hits give low values 1.01 | [16] 1.01 | S. cerevisiae deletion strains, locus YNR030W, strain Alg12, hits give low values 1.05 | [17] 1.06 | [18] 0.951 | [19] 1.01 | S. cerevisiae deletion strains, locus YPR135W, strain CTF4, hits give low values 1.05

COP(=O)(OC)OC(Br)C(Cl)(Cl)Br (stereo not drawn)
inactive: [1] 0.966 | S. cerevisiae deletion strains, locus YBR021W, strain FUR4, hits give low values 1.04 | [2] 0.947 | S. cerevisiae deletion strains, locus YCL029C, strain bik1, hits give low values 0.997 | S. cerevisiae deletion strains, locus YDL035C, strain GPR1, hits give low values 0.984 | S. cerevisiae deletion strains, locus YDL074C, strain BRE1, hits give low values 0.961 | [3] 0.988 | S. cerevisiae deletion strains, locus YDL134C, strain PPH21, hits give low values 0.994 | S. cerevisiae deletion strains, locus YDL185W, strain tfp1, hits give low values 0.989 | S. cerevisiae deletion strains, locus YDL192W, strain arf1, hits give low values 1 | S. cerevisiae deletion strains, locus YDR101C, strain arx1, hits give low values 0.999 | [4] 0.984 | S. cerevisiae deletion strains, locus YDR162C, strain NBP2, hits give low values 0.988 | S. cerevisiae deletion strains, locus YDR318W, strain mcm21, hits give low values 1 | S. cerevisiae deletion strains, locus YDR388W, hits give low values 1.01 | S. cerevisiae deletion strains, locus YDR502C, strain sam2, hits give low values 1 | [5] 0.993 | S. cerevisiae deletion strains, locus YER110C, hits give low values 0.993 | S. cerevisiae deletion strains, locus YER155C, strain BEM2, hits give low values 1 | S. cerevisiae deletion strains, locus YER167W, strain BCK2, hits give low values 0.981 | S. cerevisiae deletion strains, locus YGL078C, strain dbp3, hits give low values 1.01 | S. cerevisiae deletion strains, locus YGL086W, strain mad1, hits give low values 0.989 | S. cerevisiae deletion strains, locus YGL248W, strain PDE1, hits give low values 0.968 | [6] 0.987 | S. cerevisiae deletion strains, locus YGR135W, strain pre9, hits give low values 1.01 | S. cerevisiae deletion strains, locus YGR229C, strain SMI1, hits give low values 0.996 | S. cerevisiae deletion strains, locus YGR252W, strain gcn5, hits give low values 1.06 | [7] 1.01 | S. cerevisiae deletion strains, locus YHR079C, strain IRE1 (second series), hits give low values 0.995 | S. cerevisiae deletion strains, locus YHR094C, strain hxt1, hits give low values 1.01 | S. cerevisiae deletion strains, locus YHR129C, strain ARP1, hits give low values 0.969 | S. cerevisiae deletion strains, locus YHR200W, strain rpn10, hits give low values 0.997 | S. cerevisiae deletion strains, locus YIL066C, strain RNR3, hits give low values 0.984 | S. cerevisiae deletion strains, locus YIL073C, strain SPO22, hits give low values 1.06 | S. cerevisiae deletion strains, locus YIL125W, strain kgd1, hits give low values 1 | S. cerevisiae deletion strains, locus YIR030C, strain dcg1, hits give low values 1.01 | S. cerevisiae deletion strains, locus YJL095W, strain BCK1, hits give low values 1 | S. cerevisiae deletion strains, locus YJL134W, strain LCB3, hits give low values 0.994 | S. cerevisiae deletion strains, locus YJL168C, strain set2, hits give low values 0.997 | S. cerevisiae deletion strains, locus YJL187C, strain SWE1 (second series), hits give low values 0.965 | [8] 0.999 | [9] 0.964 | S. cerevisiae deletion strains, locus YKL009W, strain mrt4, hits give low values 0.948 | S. cerevisiae deletion strains, locus YKL068W, hits give low values 0.995 | S. cerevisiae deletion strains, locus YKL085W, strain MDH1 (second series), hits give low values 1.01 | S. cerevisiae deletion strains, locus YKL085W, strain MDH1, hits give low values 1.01 | [10] 0.997 | S. cerevisiae deletion strains, locus YKR001C, strain vps1, hits give low values 1.01 | [11] 0.997 | S. cerevisiae deletion strains, locus YLR058C, strain SHM2, hits give low values 0.979 | S. cerevisiae deletion strains, locus YLR102C, strain apc9, hits give low values 0.994 | [12] 0.99 | S. cerevisiae deletion strains, locus YLR268W, strain sec22, hits give low values 1.01 | S. cerevisiae deletion strains, locus YLR330W, strain CHS5, hits give low values 0.988 | S. cerevisiae deletion strains, locus YLR342W, strain FKS1 (second series), hits give low values 0.98 | S. cerevisiae deletion strains, locus YLR371W, strain rom2, hits give low values 0.999 | S. cerevisiae deletion strains, locus YLR418C, strain cdc73, hits give low values 0.987 | S. cerevisiae deletion strains, locus YML016C, strain PPZ1, hits give low values 0.989 | S. cerevisiae deletion strains, locus YML032C, strain rad52, hits give low values 1.01 | S. cerevisiae deletion strains, locus YML124C, strain tub3, hits give low values 1.01 | S. cerevisiae deletion strains, locus YMR078C, strain ctf18, hits give low values 1.02 | S. cerevisiae deletion strains, locus YMR223W, strain ubp8, hits give low values 1 | [13] 0.989 | [14] 1.02 | S. cerevisiae deletion strains, locus YNL067W, strain RPL9B, hits give low values 0.974 | S. cerevisiae deletion strains, locus YNL128W, strain TEP1, hits give low values 0.957 | [15] 0.971 | S. cerevisiae deletion strains, locus YNL233W, strain BNI4, hits give low values 0.978 | S. cerevisiae deletion strains, locus YNL250W, strain rad50, hits give low values 0.999 | S. cerevisiae deletion strains, locus YNL271C, strain bni1, hits give low values 1.01 | S. cerevisiae deletion strains, locus YNL298W, strain CLA4, hits give low values 1.01 | S. cerevisiae deletion strains, locus YNL307C, strain MCK1, hits give low values 1.02 | [16] 0.987 | S. cerevisiae deletion strains, locus YNR052C, strain pop2, hits give low values 1.01 | [17] 1.04 | S. cerevisiae deletion strains, locus YOL012C, strain htz1 1.23 | S. cerevisiae deletion strains, locus YOL147C, strain pex11, hits give low values 1.01 | S. cerevisiae deletion strains, locus YOR061W, strain CKA2, hits give low values 0.973 | S. cerevisiae deletion strains, locus YOR069W, strain VPS5, hits give low values 0.998 | S. cerevisiae deletion strains, locus YOR136W, strain idh2, hits give low values 1 | S. cerevisiae deletion strains, locus YOR144C, strain elg1, hits give low values 1 | S. cerevisiae deletion strains, locus YOR184W, strain ser1, hits give low values 1.01 | S. cerevisiae deletion strains, locus YOR316C, strain cot1, hits give low values 0.992 | [18] 0.99 | [19] 0.998 | S. cerevisiae deletion strains, locus YPR119W, strain clb2, hits give low values 1.01 | S. cerevisiae deletion strains, locus YPR141C, strain kar3, hits give low values 0.993 | S. cerevisiae deletion strains, locus YPR163C, strain tif3, hits give low values 1 | S. cerevisiae deletion strains, locus YPR167C, strain met16, hits give low values 0.99 | S. cerevisiae deletion strains, strain wtn01, hits give low values 1 | S. cerevisiae strains, strain wild type, hits give low values 0.994
